Hits are enriched below; roughly 11% of the tested compounds scored in any of these assays.
AMA1-RON2 inh: inhibitors of Plasmodium falciparum AMA1-RON2 interaction; AlphaScreen AMA1-biotinylated RON2 peptide binding; Potency, µM (top dose mostly 58.2 µM), for inactives: at the top dose activity change, negative = inhibition, usual class: inhibitors; 360,000 compounds, 0.2% hits; AID 720542;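 further: 0% = vehicle wells and -100% = peptide control; nearly all actives have a fitted effect of over 45% in size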
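AMA1 (3D7) with his tag at 25 nM final met compounds first, then biotinylated RON2 peptide at 25 nM; detection used donor plus acceptor beads, 10 µg/mL apiece, read by AlphaScreen after 30 min at room temperature.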
HCV inh: inhibitors of hepatitis C virus infection; Huh7.5.1 HCVcc-Cre infection, luciferase reporter, 44 h; AID 651820; Potency, µM (series often up to 41.8 µM), for the others: at the highest dose activity change, negative = inhibition, most hits filed as inhibitors; 340,000 compounds, 3.4% hits
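Infectious HCV cell culture screen: compound-treated cells (1,000/well, pre-plated 4 h) are infected with HCVcc-Cre at roughly 0.5 moi and grown 44 h. Infection is quantified by luciferase signal after 15 min substrate incubation at room temperature.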
Pf growth 48h: P. falciparum growth inhibition at 48 hours (one generation). 310,000 compounds, 5.9% hits. Potency, µM (doses to about 28.7 µM), inactives show at the top dose activity change, negative = inhibition, most hits filed as inhibitors. P. falciparum luciferase growth in erythrocytes, 48 h
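Cell-based growth assay: transgenic P. falciparum expressing firefly luciferase, cultured in red cells within RPMI 1640 containing 0.5% w/v Albumax, 24 mM bicarbonate and gentamycin. A drop in luciferase activity indicates inhibition.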
Pf growth 96h: P. falciparum growth inhibition at 96 hour, primary screen for plastid delayed-death inhibitors | P. falciparum luciferase reporter growth, 96 h | Potency, µM (top dose mostly 28.7 µM), for inactives: top-dose activity change, negative = inhibition, most hits filed as inhibitors | 320,000 compounds, 6.9% hits | AID 504834
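P. falciparum expressing integrated firefly luciferase, in erythrocytes at 2% hematocrit, 0.05% parasitemia, incubated with compounds 96 h at 37 C, 5% CO2. Growth inhibition read as loss of luminescence; two-generation exposure targets delayed-death apicoplast inhibitors.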
* hit, by the source's call. The call rests on the fitted dose curve; in most records, active means well fitted curve in the direction sought with a large enough effect; inconclusive means small, poorly fitted or top-dose-only effect, or another doubt; inactive means no such curve, though single readings can be large; an effect the other way counts as inactive or inconclusive. Unless noted, on the % scale 0 is the no-effect control and ±100 the full control effect; potency means the concentration at half of the fitted maximal effect.

Screening COc1ccc(NC(=O)CC2CCCCC2)cc1OC returned AMA1-RON2 inh inconclusive, HCV inh -3%, Pf growth 48h 3.3µM* and Pf growth 96h 2.6µM*.
`COc1ccc(C(=O)N2CCc3[nH]nc(-c4ccccc4)c3C2)cc1` gave AMA1-RON2 inh 0%, HCV inh 11µM*, Pf growth 48h -30% and Pf growth 96h -22%.
For COCc1ccc(CN2CCc3c([nH]c4ccccc34)C2CC(C)C)o1 (stereo not given) the results were AMA1-RON2 inh 0%, HCV inh -2%, Pf growth 48h inconclusive and Pf growth 96h 6.6µM*.
For COc1ccc2c(C)cc(SCC#N)nc2c1 the results were AMA1-RON2 inh 15%, HCV inh inconclusive, Pf growth 48h 26% and Pf growth 96h 13%.
`Cc1ccc2c(C)c(C(=O)N3CCN(Cc4ccc5c(c4)OCO5)CC3)oc2c1C` gave AMA1-RON2 inh -24%, HCV inh 11µM*, Pf growth 48h inconclusive and Pf growth 96h inconclusive.
Screening CC(NC(=O)c1ccc(OC2CCN(C(=O)c3cccnc3)CC2)cc1)C1CC1 (stereo not given) returned AMA1-RON2 inh -1%, HCV inh 8%, Pf growth 48h 18% and Pf growth 96h 12µM*.
`Cc1ccc(C)c(NC(=S)NCCN(C2CCCCC2)C2CCCC2)c1` gave AMA1-RON2 inh 1%, HCV inh inconclusive, Pf growth 48h 10µM* and Pf growth 96h inconclusive.
Screening O=C(COC(=O)/C=C/c1ccc(F)cc1)Nc1nnc(-c2ccccc2)o1 returned AMA1-RON2 inh 84%, HCV inh 2%, Pf growth 48h 5% and Pf growth 96h -12%.
For COc1ccccc1NC(=O)NC(=O)c1ccccc1 the results were AMA1-RON2 inh 2%, HCV inh -3%, Pf growth 48h 201% and Pf growth 96h -9%.
For COc1ccc(Cn2nnnc2C(c2cccs2)N2CCN(c3ccc([N+](=O)[O-])cc3)CC2)cc1 (stereo not given) the results were AMA1-RON2 inh -1%, HCV inh -17%, Pf growth 48h 10µM* and Pf growth 96h inconclusive.
Screening COc1ccc(C2N(c3ccccc3)CCN2c2ccccc2)cc1O returned AMA1-RON2 inh inconclusive, HCV inh 18%, Pf growth 48h 22% and Pf growth 96h 17%.
For CCN(CC)S(=O)(=O)c1ccc(Cl)c(NC(=O)COC(=O)/C=C/c2ccc(O)c(OC)c2)c1 the results were AMA1-RON2 inh 2%, HCV inh inconclusive, Pf growth 48h -1% and Pf growth 96h -8%.
`CN1CCN(C(=O)c2cc(COc3c(F)cccc3F)on2)CC1c1ccccc1` (stereo not given) gave AMA1-RON2 inh 12%, HCV inh -22%, Pf growth 48h -1% and Pf growth 96h 4.1µM*.
`CCCCC1=NN2C(=N)CC(=O)N=C2S1` gave AMA1-RON2 inh 13%, HCV inh 8%, Pf growth 48h 26% and Pf growth 96h inconclusive.
COc1ccc(-c2cc(C(=O)Nc3ccc(F)cc3F)no2)cc1 was read as AMA1-RON2 inh -9%, HCV inh -5% and Pf growth 96h inconclusive.
CCN(CC(=O)Nc1ccc2c(c1)OCCO2)C(=O)/C=C/c1ccc(F)cc1 was read as AMA1-RON2 inh -15%, HCV inh -16%, Pf growth 48h 41% and Pf growth 96h 40%.
For CC(=O)c1ccc(NC(=O)C(C)N2CCN(C/C=C/c3ccccc3)CC2)cc1 (stereo not given) the results were AMA1-RON2 inh -16%, HCV inh inconclusive, Pf growth 48h inconclusive and Pf growth 96h inconclusive.
Screening CC(C)CC(=O)NC(c1cccs1)c1ccc2cccnc2c1O (stereo not given) returned AMA1-RON2 inh -39%, HCV inh 2.8µM*, Pf growth 48h inconclusive and Pf growth 96h 404%.
Cc1ccccc1NC(=O)CSc1nc(Nc2ccccc2)nc(N2CCOCC2)n1 was read as AMA1-RON2 inh 5%, HCV inh inconclusive and Pf growth 48h inconclusive.
For Cc1ccccc1/C=N/Nc1nc2ccccc2c(=O)n1O the results were AMA1-RON2 inh 71%, HCV inh -3%, Pf growth 48h 35% and Pf growth 96h 47%.
Screening CCN(CC(=O)N1CCN(C)CC1)S(=O)(=O)c1ccc(Cl)cc1 returned AMA1-RON2 inh -1%, HCV inh -5%, Pf growth 48h -14% and Pf growth 96h 9.3µM*.
COc1ccc(-c2csc(C(C#N)=C(O)CSc3nccn3C)n2)cc1OC was read as AMA1-RON2 inh 10% and HCV inh -15%.
Screening CCS(=O)(=O)Nc1cccc(C(=O)O)c1 returned AMA1-RON2 inh -5%, HCV inh 10%, Pf growth 48h -5% and Pf growth 96h 0%.
Screening CC(OC(=O)C1CCN(c2ccc(C(F)(F)F)cn2)CC1)C(=O)Nc1cccc([N+](=O)[O-])c1 (stereo not given) returned AMA1-RON2 inh -21%, HCV inh 8%, Pf growth 48h 12µM* and Pf growth 96h inconclusive.
Screening Cc1noc(C)c1C(=O)OCC(=O)c1cc(C)n(Cc2ccccc2Cl)c1C returned AMA1-RON2 inh -21%, HCV inh 11µM* and Pf growth 48h 39%.
O=C1c2ccccc2C(=O)N1CCC(=O)N1CCc2ccccc21 was read as AMA1-RON2 inh -7% and HCV inh 0%.
CCOC(=O)N1CCN(c2nc3ccc(C)cc3n3cnnc23)CC1 was read as AMA1-RON2 inh 17%, HCV inh 5%, Pf growth 48h 32% and Pf growth 96h inconclusive.
`O=C(NCCCN1CCOCC1)C(=O)N/N=C/c1c2ccccc2cc2ccccc12` gave AMA1-RON2 inh -8%, HCV inh 11µM*, Pf growth 48h -9% and Pf growth 96h inconclusive.
`Cc1c(C(=O)N2CCCCC2)c(S(=O)(=O)NCc2ccc(N(C)C)cc2)c(C)n1C` gave AMA1-RON2 inh -5%, HCV inh 16%, Pf growth 48h -5% and Pf growth 96h 0.83µM*.
Screening O=C(c1ccoc1)N1CCC2(CC1)Oc1ccc(Cl)cc1C(=O)C21CC(c2ccccc2)=NO1 (stereo not given) returned AMA1-RON2 inh -10%, HCV inh 11µM*, Pf growth 48h 15µM* and Pf growth 96h inconclusive.
